# About 79,000 compounds went through this panel and 15% of them were active in at least one assay; those are over-represented in the sample as a whole. A number with no mark means an inactive call. The source made the active and inactive calls. No stated cut-off is given here; in the data, active means growth inhibition above about 70%; inactive means the rest.
# Experiments:
# [1] = NCI Yeast Anticancer Drug Screen. Data for the rad52 strain (AID 147);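 further: 0% = growth of vehicle-treated control cultures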; conditions: S. cerevisiae rad52 mutant growth inhibition, stronger effect = higher value
# Summary of the method: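 Measured: yeast growth inhibition. System: strain with a defined DNA damage repair alteration. Reference: vehicle-treated control cultures.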
# [2] = NCI Yeast Anticancer Drug Screen. Data for the wt1 strain (AID 149);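 further: 0% = growth of vehicle-treated wt1 cultures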; conditions: S. cerevisiae wt1 strain (SPY 50644) growth inhibition, stronger effect = higher value
# Summary of the method: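 Each compound is tested on wt1 yeast and the loss of growth versus vehicle gives the inhibition value.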
# [3] = NCI Yeast Anticancer Drug Screen. Data for the rad50EPP+ strain (AID 151);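 further: 0% = growth of vehicle-treated control cultures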; conditions: S. cerevisiae rad50 mutant strain, stronger effect = higher value
# Summary of the method: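 One strain with a rad50 alteration (rad50EPP+) was compound-treated, its growth then compared to that of vehicle controls.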
# [4] = NCI Yeast Anticancer Drug Screen. Data for the mgt1 strain (AID 153); conditions: S. cerevisiae mgt1 mutant growth inhibition, stronger effect = higher value
# Summary of the method: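 After exposure of the mgt1 yeast mutant to compound, growth was measured and reported as inhibition compared with vehicle controls.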
# [5] = NCI Yeast Anticancer Drug Screen. Data for the rad50 strain (AID 155);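 further: 0% = growth of vehicle-only cultures of the same strain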; conditions: S. cerevisiae rad50 strain growth inhibition, stronger effect = higher value
# Summary of the method: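 Vehicle-treated cultures provide the reference for the growth inhibition reported for compound-exposed, repair-deficient yeast.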
# [6] = NCI Yeast Anticancer Drug Screen. Data for the mec2-1 strain (AID 157); conditions: S. cerevisiae mec2-1 strain, stronger effect = higher value
# Summary of the method: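 Test agents were screened against the mec2-1 yeast strain, with defined DNA repair or cell cycle alteration. Growth was scored as inhibition against vehicle-only controls.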
# [7] = NCI Yeast Anticancer Drug Screen. Data for the rad14 strain (AID 159);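 further: 0% = growth of vehicle-treated control cultures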; conditions: S. cerevisiae rad14 strain growth inhibition, stronger effect = higher value
# Summary of the method: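 Inhibition of growth is reported for a repair-deficient yeast mutant following compound treatment, calculated relative to cultures that received vehicle.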
# [8] = NCI Yeast Anticancer Drug Screen. Data for the sgs1 mgt1 strain (AID 161);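 further: 0% = growth of cultures given vehicle only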; conditions: S. cerevisiae sgs1 mgt1 strain, stronger effect = higher value
# Summary of the method: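 Mutant yeast exposed to compound; growth scored against vehicle-only wells.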
# [9] = NCI Yeast Anticancer Drug Screen. Data for the CLN2oe strain (AID 163);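 further: 0% = growth of vehicle-only control cultures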; conditions: S. cerevisiae CLN2oe strain, stronger effect = higher value
# Summary of the method: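 Here, growth inhibition in a cell-cycle-altered yeast strain after compound exposure was quantified against vehicle control growth.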
# [10] = NCI Yeast Anticancer Drug Screen. Data for the cln2 rad14 strain (AID 165);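 further: 0% = growth equal to vehicle treated cultures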; conditions: S. cerevisiae cln2 rad14 strain, stronger effect = higher value
# Summary of the method: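 Growth of compound-exposed yeast (cln2 rad14 genotype) measured and expressed as inhibition relative to vehicle.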
# [11] = NCI Yeast Anticancer Drug Screen. Data for the bub3 strain (AID 167); conditions: S. cerevisiae bub3 mutant strain, stronger effect = higher value
# Summary of the method: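 Mutant yeast screening strain plus compound; vehicle-treated cultures serve as the 0% inhibition reference.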
# [12] = NCI Yeast Anticancer Drug Screen. Data for the wt2 strain (AID 169); conditions: S. cerevisiae wt2 strain growth inhibition, stronger effect = higher value
# Summary of the method: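 Genetically defined yeast strains from a DNA-repair/cell-cycle panel were used. Compound-exposed yeast growth was measured, and the inhibition was calculated relative to vehicle treatment.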
# [13] = NCI Yeast Anticancer Drug Screen. Data for the mlh1 strain (AID 171);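 further: 0% = growth of vehicle-treated control cultures of the same strain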; conditions: S. cerevisiae mlh1 strain growth inhibition, stronger effect = higher value
# Summary of the method: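 Here the genetically defined yeast mutant is grown with each compound, and the extent to which its growth falls below that of vehicle-exposed cells is reported.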
# [14] = NCI Yeast Anticancer Drug Screen. Data for the sgs1 strain (AID 173);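 further: 0% = growth of vehicle-only control cultures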; conditions: S. cerevisiae sgs1 mutant, stronger effect = higher value
# Summary of the method: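 Relative growth inhibition, referenced to vehicle, was determined in a yeast strain with a defined alteration affecting DNA damage repair or cell cycle control after compound exposure.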
# [15] = NCI Yeast Anticancer Drug Screen. Data for the mlh1 rad18 strain (AID 175); conditions: S. cerevisiae mlh1 rad18 strain growth inhibition, stronger effect = higher value
# Summary of the method: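 In this whole-cell yeast screen, a strain with altered DNA damage repair is challenged with compound, and its growth is measured against matched vehicle-treated controls.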
# [16] = NCI Yeast Anticancer Drug Screen. Data for the rad18 strain (AID 177); conditions: S. cerevisiae rad18 mutant growth inhibition, stronger effect = higher value
# Summary of the method: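 Screen uses a yeast strain with a defined lesion in DNA damage repair; compound effect is read as loss of growth compared to untreated vehicle cultures.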
# [17] = at 5.0 µM (retest, dose inferred, filed as 0.5)
# [18] = at 50.0 µM (retest, dose inferred, filed as 5.0)
smiles,measurement,setting,value
CN1C(=O)C(CC(=O)O)NC1=S (stereo unspecified),growth inhibition,[1]; at 1.2 µM,0%
same,growth inhibition,[1]; at 3.7 µM,0%
same,growth inhibition,[1]; at 11.0 µM,-1%
same,growth inhibition,[1]; at 33.0 µM,6%
same,growth inhibition,[1]; at 100.0 µM,22%
same,growth inhibition,[2]; at 1.2 µM,-2%
same,growth inhibition,[2]; at 3.7 µM,-2%
same,growth inhibition,[2]; at 11.0 µM,1%
same,growth inhibition,[2]; at 33.0 µM,3%
same,growth inhibition,[2]; at 100.0 µM,11%
same,growth inhibition,[3]; at 1.2 µM,-1%
same,growth inhibition,[3]; at 3.7 µM,-3%
same,growth inhibition,[3]; at 11.0 µM,-2%
same,growth inhibition,[3]; at 33.0 µM,-10%
same,growth inhibition,[3]; at 100.0 µM,-5%
same,growth inhibition,[4]; at 1.2 µM,-3%
same,growth inhibition,[4]; at 3.7 µM,-2%
same,growth inhibition,[4]; at 11.0 µM,1%
same,growth inhibition,[4]; at 33.0 µM,21%
same,growth inhibition,[4]; at 100.0 µM,27%
same,growth inhibition,[5]; at 1.2 µM,-1%
same,growth inhibition,[5]; at 3.7 µM,-2%
same,growth inhibition,[5]; [17],20%
same,growth inhibition,[5]; at 11.0 µM,2%
same,growth inhibition,[5]; at 33.0 µM,9%
same,growth inhibition,[5]; [18],14%
same,growth inhibition,[5]; at 50.0 µM,61.9%
same,growth inhibition,[5]; at 100.0 µM,25%
same,growth inhibition,[6]; at 1.2 µM,1%
same,growth inhibition,[6]; at 3.7 µM,3%
same,growth inhibition,[6]; [17],2%
same,growth inhibition,[6]; at 11.0 µM,4%
same,growth inhibition,[6]; at 33.0 µM,15%
same,growth inhibition,[6]; [18],27%
same,growth inhibition,[6]; at 50.0 µM,33.9%
same,growth inhibition,[6]; at 100.0 µM,47%
same,growth inhibition,[7]; at 1.2 µM,0%
same,growth inhibition,[7]; at 3.7 µM,0%
same,growth inhibition,[7]; at 11.0 µM,-1%
same,growth inhibition,[7]; at 33.0 µM,16%
same,growth inhibition,[7]; at 100.0 µM,39%
same,growth inhibition,[8]; [17],-1%
same,growth inhibition,[8]; [18],17%
same,growth inhibition,[8]; at 50.0 µM,58.2%
same,growth inhibition,[9]; at 1.2 µM,-3%
same,growth inhibition,[9]; at 3.7 µM,-3%
same,growth inhibition,[9]; at 11.0 µM,-1%
same,growth inhibition,[9]; at 33.0 µM,-2%
same,growth inhibition,[9]; at 100.0 µM,2%
same,growth inhibition,[10]; [17],-10%
same,growth inhibition,[10]; [18],12%
same,growth inhibition,[10]; at 50.0 µM,2.1%
same,growth inhibition,[11]; at 1.2 µM,-4%
same,growth inhibition,[11]; at 3.7 µM,-7%
same,growth inhibition,[11]; [17],-10%
same,growth inhibition,[11]; at 11.0 µM,-3%
same,growth inhibition,[11]; at 33.0 µM,3%
same,growth inhibition,[11]; [18],2%
same,growth inhibition,[11]; at 50.0 µM,65.8%
same,growth inhibition,[11]; at 100.0 µM,43%
same,growth inhibition,[12]; at 1.2 µM,-2%
same,growth inhibition,[12]; at 3.7 µM,0%
same,growth inhibition,[12]; at 11.0 µM,3%
same,growth inhibition,[12]; at 33.0 µM,7%
same,growth inhibition,[12]; at 100.0 µM,20%
same,growth inhibition,[13]; at 1.2 µM,-2%
same,growth inhibition,[13]; at 3.7 µM,0%
same,growth inhibition,[13]; at 11.0 µM,4%
same,growth inhibition,[13]; at 33.0 µM,11%
same,growth inhibition,[13]; at 100.0 µM,46%
same,growth inhibition,[14]; at 1.2 µM,0%
same,growth inhibition,[14]; at 3.7 µM,5%
same,growth inhibition,[14]; at 11.0 µM,9%
same,growth inhibition,[14]; at 33.0 µM,24%
same,growth inhibition,[14]; at 100.0 µM,70% (active)
same,growth inhibition,[15]; [17],-11%
same,growth inhibition,[15]; [18],62%
same,growth inhibition,[15]; at 50.0 µM,25.7%
same,growth inhibition,[16]; at 1.2 µM,1%
same,growth inhibition,[16]; at 3.7 µM,0%
same,growth inhibition,[16]; at 11.0 µM,-9%
same,growth inhibition,[16]; at 33.0 µM,15%
same,growth inhibition,[16]; at 100.0 µM,45%
CC(C)S(=O)(=O)/C=C\S(=O)(=O)C(C)C,growth inhibition,[1]; at 1.2 µM,-5%
same,growth inhibition,[1]; at 3.7 µM,-7%
same,growth inhibition,[1]; at 11.0 µM,23%
same,growth inhibition,[1]; at 33.0 µM,75% (active)
same,growth inhibition,[1]; at 100.0 µM,97% (active)
same,growth inhibition,[2]; at 1.2 µM,1%
same,growth inhibition,[2]; at 3.7 µM,19%
same,growth inhibition,[2]; at 11.0 µM,44%
same,growth inhibition,[2]; at 33.0 µM,87% (active)
same,growth inhibition,[2]; at 100.0 µM,98% (active)
same,growth inhibition,[3]; at 1.2 µM,-1%
same,growth inhibition,[3]; at 3.7 µM,-11%
same,growth inhibition,[3]; at 11.0 µM,5%
same,growth inhibition,[3]; at 33.0 µM,26%
same,growth inhibition,[3]; at 100.0 µM,25%
same,growth inhibition,[4]; at 1.2 µM,1%
same,growth inhibition,[4]; at 3.7 µM,-5%
same,growth inhibition,[4]; at 11.0 µM,15%
same,growth inhibition,[4]; at 33.0 µM,63%
same,growth inhibition,[4]; at 100.0 µM,96% (active)
same,growth inhibition,[5]; at 1.2 µM,-5%
same,growth inhibition,[5]; at 3.7 µM,-5%
same,growth inhibition,[5]; [17],-138%
same,growth inhibition,[5]; at 11.0 µM,14%
same,growth inhibition,[5]; at 33.0 µM,83% (active)
same,growth inhibition,[5]; [18],74% (active)
same,growth inhibition,[5]; at 50.0 µM,64.8%
same,growth inhibition,[5]; at 100.0 µM,97% (active)
same,growth inhibition,[6]; at 1.2 µM,1%
same,growth inhibition,[6]; at 3.7 µM,2%
same,growth inhibition,[6]; [17],-45%
same,growth inhibition,[6]; at 11.0 µM,7%
same,growth inhibition,[6]; at 33.0 µM,58%
same,growth inhibition,[6]; [18],69%
same,growth inhibition,[6]; at 50.0 µM,62.8%
same,growth inhibition,[6]; at 100.0 µM,93% (active)
same,growth inhibition,[7]; at 1.2 µM,-3%
same,growth inhibition,[7]; at 3.7 µM,9%
same,growth inhibition,[7]; at 11.0 µM,36%
same,growth inhibition,[7]; at 33.0 µM,55%
same,growth inhibition,[7]; at 100.0 µM,99% (active)
same,growth inhibition,[8]; [17],-56%
same,growth inhibition,[8]; [18],76% (active)
same,growth inhibition,[8]; at 50.0 µM,72% (active)
same,growth inhibition,[9]; at 1.2 µM,-6%
same,growth inhibition,[9]; at 3.7 µM,-4%
same,growth inhibition,[9]; at 11.0 µM,4%
same,growth inhibition,[9]; at 33.0 µM,28%
same,growth inhibition,[9]; at 100.0 µM,85% (active)
same,growth inhibition,[10]; [17],-50%
same,growth inhibition,[10]; [18],-3%
same,growth inhibition,[10]; at 50.0 µM,-17.3%
same,growth inhibition,[11]; at 1.2 µM,-4%
same,growth inhibition,[11]; at 3.7 µM,1%
same,growth inhibition,[11]; [17],-71%
same,growth inhibition,[11]; at 11.0 µM,5%
same,growth inhibition,[11]; at 33.0 µM,52%
same,growth inhibition,[11]; [18],81% (active)
same,growth inhibition,[11]; at 50.0 µM,50.6%
same,growth inhibition,[11]; at 100.0 µM,92% (active)
same,growth inhibition,[12]; at 1.2 µM,5%
same,growth inhibition,[12]; at 3.7 µM,15%
same,growth inhibition,[12]; at 11.0 µM,44%
same,growth inhibition,[12]; at 33.0 µM,90% (active)
same,growth inhibition,[12]; at 100.0 µM,99% (active)
same,growth inhibition,[13]; at 1.2 µM,-8%
same,growth inhibition,[13]; at 3.7 µM,-1%
same,growth inhibition,[13]; at 11.0 µM,1%
same,growth inhibition,[13]; at 33.0 µM,64%
same,growth inhibition,[13]; at 100.0 µM,96% (active)
same,growth inhibition,[14]; at 1.2 µM,-5%
same,growth inhibition,[14]; at 3.7 µM,-8%
same,growth inhibition,[14]; at 11.0 µM,30%
same,growth inhibition,[14]; at 33.0 µM,80% (active)
same,growth inhibition,[14]; at 100.0 µM,98% (active)
same,growth inhibition,[15]; [17],-133%
same,growth inhibition,[15]; [18],85% (active)
same,growth inhibition,[15]; at 50.0 µM,82.8% (active)
same,growth inhibition,[16]; at 1.2 µM,-2%
same,growth inhibition,[16]; at 3.7 µM,5%
same,growth inhibition,[16]; at 11.0 µM,19%
same,growth inhibition,[16]; at 33.0 µM,78% (active)
same,growth inhibition,[16]; at 100.0 µM,93% (active)

# Reference: PubChem BioAssay (NCI)
